# Measured values: ChEMBL document CHEMBL1961873, “Compounds: GSK PKIS; Assays: Nanosyn kinase panel” (2012)
# Columns and labels:
# [1] = biological target: Sphingosine kinase 1 (Homo sapiens) (UniProt Q9NYA1); settings: at 1 µM;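 note: mean SPHK1 inhibition value reported from the GSK PKIS kinase panel screen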
# [2] = biological target: T1, Sphingosine kinase 2 (Homo sapiens) (UniProt Q9NRA0); settings: at 0.1 µM
# T1 sequence (whole entry): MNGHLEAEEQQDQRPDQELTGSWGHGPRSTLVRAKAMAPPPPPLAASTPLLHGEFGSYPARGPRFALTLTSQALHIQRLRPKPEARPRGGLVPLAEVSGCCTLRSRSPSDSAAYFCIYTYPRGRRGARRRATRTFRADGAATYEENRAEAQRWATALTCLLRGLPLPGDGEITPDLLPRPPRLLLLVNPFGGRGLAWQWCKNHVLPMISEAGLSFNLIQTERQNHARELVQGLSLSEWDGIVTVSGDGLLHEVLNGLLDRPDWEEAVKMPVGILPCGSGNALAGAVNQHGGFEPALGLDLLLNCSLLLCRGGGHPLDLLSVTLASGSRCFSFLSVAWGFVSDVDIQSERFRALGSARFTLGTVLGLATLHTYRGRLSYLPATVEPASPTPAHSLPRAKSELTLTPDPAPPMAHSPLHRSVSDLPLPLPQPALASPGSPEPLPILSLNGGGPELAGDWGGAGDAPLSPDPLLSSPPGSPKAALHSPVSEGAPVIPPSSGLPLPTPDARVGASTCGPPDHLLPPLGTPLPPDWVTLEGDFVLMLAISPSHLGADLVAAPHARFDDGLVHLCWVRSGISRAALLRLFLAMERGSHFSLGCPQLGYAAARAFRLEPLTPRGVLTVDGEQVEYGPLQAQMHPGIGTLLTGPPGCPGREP
# [3] = biological target: T1, Sphingosine kinase 2 (Homo sapiens); settings: at 1 µM
# [4] = biological target: Casein kinase II subunit alpha (Homo sapiens) (UniProt P68400); settings: at 0.1 µM
# [5] = biological target: Casein kinase II subunit alpha (Homo sapiens) (UniProt P68400); settings: at 1 µM
# [6] = biological target: T2, Inhibitor of nuclear factor kappa-B kinase subunit alpha (Homo sapiens) (UniProt O15111); settings: at 0.1 µM
# T2 sequence (whole entry): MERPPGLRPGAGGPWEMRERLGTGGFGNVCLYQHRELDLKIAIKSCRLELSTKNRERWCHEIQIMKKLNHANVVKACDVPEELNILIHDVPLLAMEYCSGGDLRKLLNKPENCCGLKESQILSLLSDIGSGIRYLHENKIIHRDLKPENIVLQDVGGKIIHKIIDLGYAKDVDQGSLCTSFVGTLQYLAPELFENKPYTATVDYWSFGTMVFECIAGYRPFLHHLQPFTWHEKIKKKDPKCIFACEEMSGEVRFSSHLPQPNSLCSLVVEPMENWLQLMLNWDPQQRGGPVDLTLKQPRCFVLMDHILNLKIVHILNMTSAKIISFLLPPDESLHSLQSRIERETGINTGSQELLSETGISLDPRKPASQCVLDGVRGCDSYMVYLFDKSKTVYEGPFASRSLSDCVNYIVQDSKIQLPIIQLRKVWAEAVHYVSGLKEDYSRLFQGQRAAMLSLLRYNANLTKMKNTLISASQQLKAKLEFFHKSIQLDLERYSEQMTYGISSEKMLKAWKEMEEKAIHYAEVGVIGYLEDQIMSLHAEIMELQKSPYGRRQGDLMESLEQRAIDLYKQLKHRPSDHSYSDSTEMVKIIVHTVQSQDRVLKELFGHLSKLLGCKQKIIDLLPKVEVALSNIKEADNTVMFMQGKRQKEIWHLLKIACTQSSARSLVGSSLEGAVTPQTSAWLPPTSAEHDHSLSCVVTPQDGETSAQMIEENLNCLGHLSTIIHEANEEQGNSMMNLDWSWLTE
# [7] = biological target: T2, Inhibitor of nuclear factor kappa-B kinase subunit alpha (Homo sapiens); settings: at 1 µM
# [8] = biological target: T3, Inhibitor of nuclear factor kappa-B kinase subunit beta (Homo sapiens) (UniProt O14920); settings: at 0.1 µM
# T3 sequence (whole entry): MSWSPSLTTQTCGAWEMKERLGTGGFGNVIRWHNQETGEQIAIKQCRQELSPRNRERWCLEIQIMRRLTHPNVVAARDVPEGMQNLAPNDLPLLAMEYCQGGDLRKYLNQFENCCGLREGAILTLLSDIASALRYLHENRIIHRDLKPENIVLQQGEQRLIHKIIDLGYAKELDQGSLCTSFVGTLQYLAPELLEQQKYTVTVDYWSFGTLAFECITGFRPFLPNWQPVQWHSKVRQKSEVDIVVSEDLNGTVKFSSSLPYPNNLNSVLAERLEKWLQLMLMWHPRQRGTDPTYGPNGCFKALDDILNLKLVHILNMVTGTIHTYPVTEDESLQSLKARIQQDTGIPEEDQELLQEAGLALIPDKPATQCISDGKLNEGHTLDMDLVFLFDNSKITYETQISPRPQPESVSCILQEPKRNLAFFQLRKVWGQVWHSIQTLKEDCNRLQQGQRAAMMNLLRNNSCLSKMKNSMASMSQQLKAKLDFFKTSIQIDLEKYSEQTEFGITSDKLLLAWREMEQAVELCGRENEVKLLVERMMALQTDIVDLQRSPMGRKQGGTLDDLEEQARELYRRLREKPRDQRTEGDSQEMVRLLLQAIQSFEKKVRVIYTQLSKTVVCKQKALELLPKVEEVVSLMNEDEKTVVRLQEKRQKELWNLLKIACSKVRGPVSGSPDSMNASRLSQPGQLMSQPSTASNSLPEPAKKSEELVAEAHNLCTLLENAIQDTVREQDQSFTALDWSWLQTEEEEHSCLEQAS
# [9] = biological target: T3, Inhibitor of nuclear factor kappa-B kinase subunit beta (Homo sapiens); settings: at 1 µM
# [10] = biological target: T4, Inhibitor of nuclear factor kappa-B kinase subunit epsilon (Homo sapiens) (UniProt Q14164); settings: at 0.1 µM;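 note: mean inhibition of IKKε reported, from the GSK PKIS dataset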
# T4 sequence (whole entry): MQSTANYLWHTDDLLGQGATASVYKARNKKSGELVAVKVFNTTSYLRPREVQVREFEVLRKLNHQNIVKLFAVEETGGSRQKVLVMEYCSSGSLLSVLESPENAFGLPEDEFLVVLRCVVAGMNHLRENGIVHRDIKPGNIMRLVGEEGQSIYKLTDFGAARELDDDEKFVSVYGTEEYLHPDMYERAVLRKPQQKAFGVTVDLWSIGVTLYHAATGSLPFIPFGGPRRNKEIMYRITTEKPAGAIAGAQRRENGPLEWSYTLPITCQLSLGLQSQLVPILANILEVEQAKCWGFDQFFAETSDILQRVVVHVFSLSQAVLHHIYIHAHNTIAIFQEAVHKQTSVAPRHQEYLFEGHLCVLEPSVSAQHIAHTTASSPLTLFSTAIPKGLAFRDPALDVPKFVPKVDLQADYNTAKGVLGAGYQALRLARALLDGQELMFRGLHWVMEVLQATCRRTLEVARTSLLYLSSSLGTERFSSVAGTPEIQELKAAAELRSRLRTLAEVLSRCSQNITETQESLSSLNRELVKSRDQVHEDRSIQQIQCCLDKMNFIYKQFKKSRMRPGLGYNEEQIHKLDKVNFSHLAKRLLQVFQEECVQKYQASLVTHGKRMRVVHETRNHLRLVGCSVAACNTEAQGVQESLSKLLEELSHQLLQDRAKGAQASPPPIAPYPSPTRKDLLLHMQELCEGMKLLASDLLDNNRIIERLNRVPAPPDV
# Sphingosine kinase 1 (Homo sapiens), sequence (Q9NYA1 whole entry): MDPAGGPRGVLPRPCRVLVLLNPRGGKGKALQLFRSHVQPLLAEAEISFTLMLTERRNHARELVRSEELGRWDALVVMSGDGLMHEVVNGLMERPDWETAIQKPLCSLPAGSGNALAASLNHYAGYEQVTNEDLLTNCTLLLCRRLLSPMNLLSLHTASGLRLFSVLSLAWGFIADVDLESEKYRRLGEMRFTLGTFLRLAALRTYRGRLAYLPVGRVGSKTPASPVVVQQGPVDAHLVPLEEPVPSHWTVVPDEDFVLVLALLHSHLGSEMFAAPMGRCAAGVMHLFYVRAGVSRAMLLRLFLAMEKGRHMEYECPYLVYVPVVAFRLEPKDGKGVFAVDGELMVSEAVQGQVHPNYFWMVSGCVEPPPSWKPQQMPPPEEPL
# Casein kinase II subunit alpha (Homo sapiens), sequence (P68400 whole entry, looked up): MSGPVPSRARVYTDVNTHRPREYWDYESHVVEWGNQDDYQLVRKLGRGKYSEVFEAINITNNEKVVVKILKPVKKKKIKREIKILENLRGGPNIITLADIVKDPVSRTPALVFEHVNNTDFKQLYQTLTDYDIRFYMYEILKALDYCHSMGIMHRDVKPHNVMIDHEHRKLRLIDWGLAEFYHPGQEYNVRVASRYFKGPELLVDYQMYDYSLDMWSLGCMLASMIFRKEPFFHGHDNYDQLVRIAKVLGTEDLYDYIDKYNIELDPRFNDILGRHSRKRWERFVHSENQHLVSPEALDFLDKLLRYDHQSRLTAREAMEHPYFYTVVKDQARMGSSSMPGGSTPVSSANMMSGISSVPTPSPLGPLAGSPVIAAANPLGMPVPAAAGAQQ
Structure (SMILES),inhibition [1],inhibition [2],inhibition [3],inhibition [4],inhibition [5],inhibition [6],inhibition [7],inhibition [8],inhibition [9],inhibition [10]
CCn1c(-c2nonc2N)nc2c(C#CC(C)(C)O)ncc(OCC3CCNCC3)c21,0.24%,1.73%,-2.73%,4.56%,12.8%,7.05%,7.37%,4.88%,4.77%,90.3%
NS(=O)(=O)c1ccc(-c2ccc3c(NC(=O)C4CC4)n[nH]c3c2)cc1,-1.21%,0.08%,-0.22%,1.12%,1.51%,2.81%,3%,3.94%,3.28%,-0.78%
NC(=O)c1sc(-n2cnc3cc(C(F)(F)F)ccc32)cc1OCc1ccccc1Br,0.07%,-0.95%,0%,-1.01%,2.21%,2.77%,2.85%,3.87%,2.52%,3.08%
Nc1nonc1-c1nc2cnccc2n1C1CCCCC1,0.54%,1.2%,0.21%,-0.44%,4.16%,-6.64%,-2.66%,-2.5%,-5.78%,-0.73%
COc1cc(C=NNc2ncnc3c2cnn3Cc2ccccc2)ccc1O,-3.17%,2.14%,0.11%,-0.94%,13.8%,-2.85%,-2.41%,-2.63%,-2.75%,-4.31%
Fc1ccc(-c2ncn(C3CCNCC3)c2-c2ccnc(Oc3ccccc3)n2)cc1,-1.73%,1.51%,1.09%,6.73%,1.68%,-3.14%,1.08%,4.13%,3.12%,2.6%
Cc1cc(-c2ccco2)cc(C)c1/C=C/c1cncc(-c2nn[nH]n2)c1,-1.08%,-0.36%,1.61%,1.49%,3.8%,-1.31%,2.26%,3.61%,2.75%,4.22%
CCn1c(-c2nonc2N)nc2c(C#CCN)ncc(OCCCN)c21,-2.44%,0.6%,-1.33%,-1.18%,10.1%,-6.76%,-0.57%,-4.65%,0.63%,0.53%
NS(=O)(=O)c1ccc(N/C=C2\C(=O)Nc3ccc4ncsc4c32)cc1,0.02%,-1.02%,-0.93%,7.56%,28%,2.29%,14.3%,8.87%,13.1%,13.3%
COc1cccc(COc2cc(-n3cnc4ccccc43)sc2C(N)=O)c1,-1.55%,-0.24%,-0.85%,11.6%,-0.53%,9.44%,7.88%,-0.21%,-0.64%,-2.28%
COc1cccc(-n2ncc3c(N/N=C/c4ccncc4)ncnc32)c1,-2.79%,-0.91%,-0.32%,18.2%,59.7%,1.55%,1.71%,4.82%,4.07%,5.23%
COc1cc2c(cc1Nc1nc(Nc3ccsc3C(N)=O)c3cc[nH]c3n1)N(C(=O)CN(C)C)CCC2,0.45%,4.92%,-0.26%,8.25%,37.7%,-7.1%,-1.3%,2.95%,-1.2%,-5.2%
CCn1c(-c2nonc2N)nc2c(C#CC(C)(C)O)nc(O[C@@H](CN)c3ccccc3)cc21,-0.99%,-0.06%,-0.62%,-0.87%,3.9%,-6.57%,-2.27%,-1.36%,-3.23%,88.3%
CCn1c(-c2nonc2N)nc2c(C#CC(C)(C)O)ncc(OC[C@@H]3CCCN3)c21,1.85%,1.65%,0%,13.9%,-1.67%,7.49%,-0.05%,4.75%,4.4%,89.6%
